# Reference: PubChem BioAssay (Tox21)
# Results filed as inconclusive are left out. A number with no mark means an inactive call. The source made the active and inactive calls. Calls come from the whole dose curve; as a rule, active = well fitted activation curve with a large enough effect in the repeat runs; inconclusive = weak or mixed curves, or effect the other way; inactive = no such curve, though single readings can be large or run the other way.
# Assay: qHTS assay to identify small molecule agonists of the estrogen related receptor signaling pathway with the pleiotropic PPARgamma coactivator (PGC) from Tox21 10K library (AID 1224842); note: nearly all actives have a fitted effect of over 15% in size
# Conditions: PGC/ERR reporter cell line, luciferase ONE-Glo, 18 h; series mostly up to 92.4 µM; activation: at the top concentration
# Source text: National Center for Advancing Translational Sciences [NCATS] NIH Chemical Genomics Center [NCGC] U.S. Environmental Protection Agency [EPA] National Institutes of Environmental Health Sciences [NIEHS] National Toxicology Program [NTP] Assay overview: Estrogen related receptors (ERRs), the first orphan nuclear receptors discovered, play an important role in the control of cellular energy metabolism. ERRs are required for high-energy production in response to the environmental challenges. The pleiotropic PPARgamma coactivator (PGC) is a major partner of ERR and a key regulator in energy homeostasis. Together they have been implicated in the etiology of metabolic disorders such as Type 2 diabetes and metabolic syndrome. ERR-alpha was also identified as an adverse marker for breast cancer progression; ERR-alpha-positive tumors have a poor prognosis. To screen and to identify environmental compounds that perturb the PGC/ERR signaling pathways could provide valuable information for potential therapeutic or preventive measures in the treatment of metabolic disease. For identifying PGC/ERR agonists, PGC/ERR cell line (provided by NTP) has been used to screen Tox21 10K library.
# Assay Protocol Summary: The PGC/ERR cells were dispensed at 2,000 cells/5 ul/well in 1536-well white plates using a Multidrop dispenser. After the assay plates were incubated at a 37 C/5% CO2 incubator for 6 hours, 23 nL of compounds dissolved in DMSO, positive and negative controls or DMSO only was transferred to the assay plate by a pin tool. The plates were incubated at 37 C for 18 hours. 4 ul/well of One-Glo reagent was added into the assay plates using a Flying Reagent Dispenser. After 30-minute incubation at room temperature, the luminescence intensity in the plates was measured using a ViewLux plate reader.
# % is set by controls: 0 for no effect and ±100 for the full control effect; potency is the fitted concentration of half-maximal effect.
Structure (SMILES),activation,Potency
C=CCCCCCC,-3.25%,–
CCCCCCCCN(C)C,5.1%,–
O=S1(=O)c2cccc3cccc(c23)N1CCCN1CCN(c2ccc(F)cc2)CC1,-7.63% [at 42.5 µM],–
C#CCOC(=O)[C@@H](C)Oc1ccc(Oc2ncc(Cl)cc2F)cc1,-7.82%,–
C=CC[N+]1([C@H]2C[C@H]3[C@@H]4CC[C@H]5C[C@H](OC(C)=O)[C@@H](N6CCCCC6)C[C@]5(C)[C@H]4CC[C@]3(C)[C@H]2OC(=O)CC)CCCCC1,-0.678% [at 42.5 µM],–
O=C(O)Cc1sc(-c2ccccc2)nc1-c1ccc(Cl)cc1,-4.95% [at 42.5 µM],–
Cc1ccc(C(=O)C(C)CN2CCCCC2)cc1 (stereo not given),-2.4% [at 42.5 µM],–
O=C(O)C(c1ccc(Cl)cc1)c1ccc(Cl)cc1,-0.412%,–
COc1ccc2[nH]c(S(=O)Cc3ncc(C)c(OC)c3C)nc2n1 (stereo not given),-9.85% [at 42.5 µM],–
Cc1ccccn1,-1.13%,–
O=C(C(=O)c1ccc(Br)cc1)c1ccc(Br)cc1,2.38% [at 19 µM],–
CC(CN)CCCN (stereo not given),-0.234%,–
CCN(CC)CCOC(=O)C1(c2ccccc2)CCCC1,0.193% [at 42.5 µM],–
COc1cc(C(C)(C)C)c(O)c(C(C)(C)C)c1,-0.352%,–
CCCCC(CC)COCCCN (stereo not given),-11.5%,–
Nc1nc(N)c2nc(CNc3ccc(C(=O)N[C@@H](CCC(=O)O)C(=O)O)cc3)cnc2n1,-26.9%,–
CC(=O)/C(C)=C/C1C(C)=CCCC1(C)C (stereo not given),1.66%,–
CN1CCN(C2=Nc3ccccc3Sc3ccc(Cl)cc32)CC1,0.457% [at 42.5 µM],–
CCCCCC(CO)CCC (stereo not given),-6.05%,–
O=CNc1ccccc1,0.118%,–

Structure (SMILES),activation,Potency
NCc1ccccc1,4.13%,–
CC(=O)N(O)CCCCCNC(=O)CCC(=O)N(O)CCCCCNC(=O)CCC(=O)N(O)CCCCCN,-11.2% [at 42.5 µM],–
O=C(CCN1CCN2CCCC2C1)N1c2ccccc2Sc2ccc(Cl)cc21 (stereo not given),-6.92% [at 19 µM],–
CCN(CC)CCOc1ccc2c(c1)C(=O)c1cc(OCCN(CC)CC)ccc1-2,1.85% [at 42.5 µM],–
CC(=O)[C@@]1(O)CC[C@H]2[C@@H]3C[C@H](C)C4=CC(=O)CC[C@]4(C)[C@H]3CC[C@@]21C,-11% [at 42.5 µM],–
Cc1ccccc1N=Nc1ccc(N=Nc2c(O)ccc3ccccc23)c(C)c1,-0.411% [at 42.5 µM],–
Cc1cccc(OCCOc2cccc(C)c2)c1,5.32%,–
O=C(NN1CCCC1)NS(=O)(=O)c1ccc(Cl)cc1,1.58% [at 42.5 µM],–
COC(=O)C(C)=O,1.26%,–
C=Cc1c(C)c2cc3[nH]c(cc4nc(cc5nc(cc1[nH]2)C(C)=C5CCC(=O)O)C(CCC(=O)O)=C4C)c(C)c3C=C,-4.72% [at 42.5 µM],–
O=C1[C@H](CC[C@H](O)c2ccc(F)cc2)[C@@H](c2ccc(O)cc2)N1c1ccc(F)cc1,-18.1% [at 42.5 µM],–
C=C(C)C(=O)OCCOc1ccccc1,0.214%,–
Cl/C(=C\n1cncn1)c1ccc(Cl)cc1Cl,0.0431% [at 42.5 µM],–
CN1CCC(=C2c3ccccc3CCc3sccc32)CC1,-6.74% [at 42.5 µM],–
Oc1ccc(O)c2c(O)cccc12,-7.89%,–
O=C(O)Cn1c(C(=O)Nc2nc(-c3ccccc3Cl)cs2)cc2ccccc21,-2.06% [at 42.5 µM],–
Cn1c(NCCN(CCO)CCCc2ccc([N+](=O)[O-])cc2)cc(=O)n(C)c1=O,0.603% [at 42.5 µM],–
O=C(O)[C@@H]1[C@H]2C[C@H]3c4[nH]c5ccccc5c4CCN3C[C@@H]2CC[C@@H]1O,0.247% [at 42.5 µM],–
Nc1ccc(C(=O)Nc2ccccc2N)cc1,–,11.9 µM (active)
CCCCOC(=O)/C=C\C(=O)OCCCC,-3.03%,–
